{"source": "PubChem BioAssay AID720517", "about": "(National Center for Advancing Translational Sciences (NCATS), 2013)", "note": "Results filed as inconclusive are left out. Where a call stands in place of a potency, no number is given. Calls of active or inactive are those of the source. Calls follow the shape of the dose curve; as a rule, active = well fitted activation curve with a large enough effect; inconclusive = small, poorly fitted or top-dose-only effect; inactive = flat fitted curve, though single readings scatter. Potency is read from the fitted curve at half-maximal effect."}
{"test": "qHTS for Inhibitors of Cell Surface uPA Generation: FP59 Counterscreen for Cherry-picked Compounds", "settings": "FP59 anthrax toxin cytotoxicity counterscreen, cells; series mostly up to 115 µM"}
{"molecule": "COc1ccccc1C(=O)Nc1cccc(C(=O)c2ccccc2)c1", "Potency": "inactive"}
{"molecule": "COc1ccc(CNC(=O)C2(CC3CC(c4ccccc4)=NO3)CCNCC2)cc1", "note": "(stereo not given)", "Potency": "inactive"}
{"molecule": "C[C@@H](NC(=O)c1nc[nH]c1C(=O)NCc1ccc(CNC(=O)OC(C)(C)C)cc1)c1ccccc1", "Potency": "58.5 µM (active)"}
{"molecule": "CCOc1cc(/C=C(\\C#N)C(=O)NCc2cccnc2)ccc1O", "Potency": "inactive"}
{"molecule": "O=C(C1CCN(c2nnc(N3CCCC3=O)s2)CC1)N1CCN(c2cccc(C(F)(F)F)c2)CC1", "Potency": "inactive"}
{"molecule": "CN(/N=C/c1cc(Cl)cc(Cl)c1O)C(=S)NC(C)(C)C", "Potency": "inactive"}
{"molecule": "COC(=O)/C(C#N)=C\\c1c(OC)[nH]c2ccccc12", "Potency": "inactive"}
{"molecule": "CS(=O)(=O)Nc1cccc(C2=NN(S(=O)(=O)c3ccccc3)C(c3ccco3)C2)c1", "note": "(stereo not given)", "Potency": "inactive"}
{"molecule": "COc1ccc(C)cc1NC(=O)NNC(=O)C1CCC(C(C)(C)C)CC1", "note": "(stereo not given)", "Potency": "inactive"}
{"molecule": "COc1ccc([C@@H]2[C@@H]3C(=O)N(C(C)(C)C)C(=O)[C@@H]3[C@]3(C)C(=O)N(c4cccc(Cl)c4)C(=O)N23)cc1", "Potency": "inactive"}
{"molecule": "CCOC(=O)Cn1c(=O)cc(C)c2cccc(C)c21", "Potency": "inactive"}
{"molecule": "Cc1ccc(/C=N/NC(=O)c2ccc3nc[nH]c3c2)s1", "Potency": "inactive"}
{"molecule": "CCCCN(CC)CCNC(=O)c1cc2cc3ccc(Cl)cc3nc2o1", "Potency": "inactive"}
{"molecule": "Cc1nnc2ccc(-c3ccc(NS(=O)(=O)c4ccc(Cl)s4)cc3)nn12", "Potency": "inactive"}
{"molecule": "CCOc1ccc(/C=N/NC(=S)Nc2c(C)cccc2C)cc1", "Potency": "inactive"}
{"molecule": "CCCn1nnc(NC(=S)NC(=O)c2ccccc2OC)n1", "Potency": "inactive"}
{"molecule": "CCOC(=O)Oc1c(OC)cc(C(=O)O[C@@H]2C[C@@H]3CN4CCc5c([nH]c6cc(OC)ccc56)[C@H]4C[C@@H]3[C@H](C(=O)OC)[C@H]2OC)cc1OC", "Potency": "inactive"}
{"molecule": "CC(C)c1ccc(NC(=O)COc2ccc(S(=O)(=O)N3CCOCC3)cc2)cc1", "Potency": "inactive"}
{"molecule": "Cc1noc(C)c1COc1ccc(C(=O)N2CCN(S(=O)(=O)c3ccc(Cl)cc3)CC2)cc1", "Potency": "inactive"}
{"molecule": "Cn1c(CN2CCCC2)nc2cc(NC(=O)COc3ccccc3)ccc21", "Potency": "inactive"}
{"molecule": "COc1ccc(C(=O)NCCCN2CCOCC2)cc1", "Potency": "inactive"}
{"molecule": "CCOC(=O)C1CCN(CC(=O)Nc2cc(C)nn2-c2nc3ccccc3s2)CC1", "Potency": "inactive"}
{"molecule": "COc1ccc(C2=NS(=O)(=O)N(C)C(C(=O)NCc3ccccn3)=C2)cc1", "Potency": "inactive"}
{"molecule": "COCCN(CCOC)c1nc(-c2ccc(C)cc2)nc2ccccc12", "Potency": "inactive"}
{"molecule": "Cc1oc(-c2ccccc2F)nc1CS(=O)(=O)CC(=O)NC1CCCC(C)C1C", "note": "(stereo not given)", "Potency": "inactive"}
{"molecule": "COc1ccccc1NNC(=O)C(O)(c1ccccc1OC)c1ccccc1OC", "Potency": "inactive"}
{"molecule": "Cc1cc(OC(C)C(=O)NCc2ccccn2)c2c(C)cc(=O)oc2c1", "note": "(stereo not given)", "Potency": "inactive"}
{"molecule": "COc1ccc(OC)c(N2C(=O)CC(Cc3cc(C)cc(C)c3)C2=O)c1", "note": "(stereo not given)", "Potency": "inactive"}
{"molecule": "Cn1c(=O)n(CC(=O)O)c(=O)c2c1nc1n2CCCN1CCc1ccccc1", "Potency": "inactive"}
{"molecule": "O=[N+]([O-])c1ccc(C[n+]2cccc(O)c2)cc1", "Potency": "inactive"}
{"molecule": "Clc1ccc(C2=NN=C3COc4ccccc4N3C2)cc1", "Potency": "inactive"}
{"molecule": "CC(O)[C@H]1CNC(=O)C(=O)N1CCc1cccc(F)c1", "note": "(stereo not given in full)", "Potency": "inactive"}
{"molecule": "CCOc1ccc(-c2n[nH]c(=S)n2Cc2ccccc2)cc1", "Potency": "inactive"}
{"molecule": "O=C(CNC(=O)c1ccc(Br)o1)NNC(=O)c1ccccc1", "Potency": "inactive"}
{"molecule": "CC(C)N1CCc2c(sc(NC(=O)CCc3ccccc3)c2C(N)=O)C1", "Potency": "inactive"}
{"molecule": "NC(=O)c1ccccc1NC(=O)CC12CC3CC(CC(C3)C1)C2", "Potency": "inactive"}
{"molecule": "O=C(O)CC1(CC(=O)NCc2ccc(Cl)cc2)CCCCC1", "Potency": "inactive"}
{"molecule": "O=c1ccc(S(=O)(=O)N2CCCC2)c[nH]1", "Potency": "inactive"}
{"molecule": "COCCN(C(=O)c1ccc(OC2CCN(S(=O)(=O)N(C)C)CC2)cc1)C(C)C", "Potency": "inactive"}
{"molecule": "CCOC(=O)N1CCc2c(sc3nc4n(c(=O)c23)N=C(C)CS4)C1", "Potency": "inactive"}
